Source: PubChem BioAssay AID1508600 (Functional Genomics Laboratory (NCATS/FGL), 2020)
Out of some 53,000 sequences screened, about 3,700 (7%) were called active.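 The calls were made as follows: active = gene knockdowns whose robust z-score for IL-1 alpha signal is at least 2 or at most -2, so actives lie on both sides; inactive = the rest.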 This excerpt belongs to a sample that is enriched for actives.

Experiment: Components of the Cytosolic LPS Sensing Pathway: Gene Identification via Genome-wide siRNA Screen;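 also: robust z of the log signal after scaling to non-targeting control siRNA wells of the plate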
Details: RAW264.7 macrophages, IL-1a HTRF, actives lie on both sides, screened at 100 nM (by protocol), cells primed 5 h with Pam3CSK4 first
Method in brief: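 Using IL-1a HTRF as read-out, the screen measured release from RAW264.7 cells after 48h siRNA knockdown (100 nM), 5 h Pam3CSK4 priming and 24 h cytosolic LipidA. Values were expressed relative to negative-control wells as robust z-scores.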

Sequence	z-score
GGAAGACCUAAACAACGGCTT against Dusp10	-1.55 (inactive)
GUAAGGUCACCGGGUUGCATT against Lor	0.547 (inactive)
GGACCAGUUAUCCUCACUGTT against Eapp	-0.514 (inactive)
CCUACAAGCAGAGUACAAUTT against Myo10	1.06 (inactive)
GCCUUCAGGACGAUUUAUUTT against Pla2g7	1.19 (inactive)
GGUGGGCACUCUGGUUUUUTT against Eif4e	4.66 (active)
GGUCUCCAUUUCUUUCUGCTT against Nmd3	-0.952 (inactive)
GGAGGUCCAGGAUUUUAUATT against Styk1	1.12 (inactive)
CGGGAAAUUUCUAUUGGACTT against Akr1c12	0.312 (inactive)
GGAGAUACAUUGGUAGGUATT against Idua	-0.469 (inactive)
AGUUAGCCUUGAGGAGAAUTT against Olfr1512	0.503 (inactive)
GGAAUGUGGUUUCCUGUUATT against Fscn3	0.502 (inactive)
CGGAUACCUAGAGUGCAUCTT against Zfp42	0.725 (inactive)
GGAUCAAGGAGGAUUUCAATT against Tprg	2.38 (active)
GGCUUUCACCUUAAUUGAUTT against Fntb	-0.296 (inactive)
GCACUUACCGGAUCCAUUGTT against Clk4	-0.793 (inactive)
GGAAGUGGCUUUUUAUCAGTT against Arhgap6	2.05 (active)
GCCGGUUGGAACAAAAGGCTT against E130018O15Rik	0.993 (inactive)
CCACUGUGUGACAUUAAAGTT against Metap2	-0.799 (inactive)
GGAUGAGUUCCUUUUACUATT against Cntnap4	0.285 (inactive)
GCCCGGUCCUUUACUACAUTT against Sdk1	0.595 (inactive)
GGUGAUCCUUCUUUUUUACTT against Sgo1	-2.01 (active)

Sequence	z-score
CCUCAUUGUGUCGUCUUACTT against Zer1	-0.421 (inactive)
GGAAGAGCAUAAAAUGUCATT against Trps1	-0.695 (inactive)
GGCUGUGCAUUAUAUCCUUTT against Lhfpl1	1.2 (inactive)
GGGCCAACUCAAAACAAAATT against Wdr37	-0.74 (inactive)
GCAUACUUAGGAUACACGCTT against A830005F24Rik	-0.647 (inactive)
CCACUACAAUGUAGCGACGTT against C1qtnf9	-2.24 (active)
CCAAGCUAGUCCUCAAGCUTT against Snapc2	-1.16 (inactive)
GGGAUAAUGCAUGUGAAAATT against Pdk3	-0.292 (inactive)
GCGAGAGAUUCUUUCCCUGTT against Traf6	-1.24 (inactive)
GCUGAUGGAGAGUUAUUUGTT against Rcbtb1	0.675 (inactive)
GGGUGAUAAAUGUUUGAAUTT against Vmn1r45	0.338 (inactive)
GGAGACAUGGACCAUGGCUTT against Mapt	0.37 (inactive)
GGCACUUCAACAGCAGUUATT against Cep295	-1.27 (inactive)
GCUCACUGCUACAAAUACCTT against Prss2	-1.82 (inactive)
GGUAUUUUGAUGUUGGACUTT against Hhat	0.989 (inactive)
CCAUCUGGACUUCAGUUUUTT against Rap1gap2	0.901 (inactive)
UGCAAUCCGGAUCAAACGUTT against Cebpb	-2.03 (active)
CCACUAUGUUCUCUGGAUATT against Llgl1	-0.218 (inactive)
GGUCAAGUGUAACAAAGAATT against Bcorl1	-0.417 (inactive)
GGUGGCAAAGUGGUGAUCCTT against Fabp7	2.05 (active)
GGCAUGACUUCCACAUGAATT against Pdcd1	0.672 (inactive)
GGUGAAAACGUGGUUCCAGTT against Bsx	-0.0072 (inactive)

Sequence	z-score
GCAUACAAAUGCACAUUGATT against Lsg1	2.69 (active)
GGACACAAAGAAGAAGAGGTT against Tarsl2	0.707 (inactive)
CCCGUGCUUCAAAUAGAGATT against Cavin3	0.789 (inactive)
GCCACUGUCACUUUUGUACTT against Arl11	-1.08 (inactive)
CCUCAUUCAGAGUAUAUAGTT against Vwa3a	-0.469 (inactive)
CCCAUGGAAUGAAAACAACTT against Gm4894	2.58 (active)
GGUCAGUCAACAUGAACUUTT against Acad9	0.0973 (inactive)
CCCAAGAGUGUUUGAGAACTT against Zbtb43	0.213 (inactive)
GCAAGAAAACCUUAGCUCATT against Trpm2	-0.518 (inactive)
GGACCAGAAAUACAUUUUCTT against Arhgef2	-0.288 (inactive)
GCCAGGGACUUGCUAUUGATT against Txlna	-0.24 (inactive)
GUGGGAAAUCAGUAUUUCCTT against AI467606	1.23 (inactive)
UGGCAAAAAGGUGAUAACUTT against Hbb-b2	0.86 (inactive)
GCCCUUUCCGUCUGAAAUCTT against Hydin	2.06 (active)
GCAACCUCUCCUCUCUAGATT against Olfr15	-1.11 (inactive)
CGCUGUGCUGAGCUUACUUTT against D17H6S53E	-2.36 (active)
GCCGUUUGUACCUUGUCAGTT against 4933430I17Rik	-3.01 (active)
CGCAAUGUAUGAUUCAAUGTT against Mogat1	1.76 (inactive)
GGAACAUCUUUCUUCUCCATT against Abhd4	-0.869 (inactive)
GGGACAGUGGACCAUUAUGTT against Rnf8	-2.41 (active)
GGACACCAACAUAUUGUUCTT against Slc13a2	-0.128 (inactive)
GGAAAAAAAACACUGACUGTT against Hoxa5	1.05 (inactive)

Sequence	z-score
GGCCAAGGACAUUAUAAAUTT against Scly	-0.585 (inactive)
GGAACUUGGGCAUUCCAGATT against Adck2	-0.676 (inactive)
GUAUGUUCAUAUGGUUUUCTT against Swi5	2.33 (active)
GGCAUUAGCUACCUGGACATT against 1700013G24Rik	3.44 (active)
CCAUACAGAGGUGACAGUUTT against Olfr816	-0.23 (inactive)
CCAACAAAUUCUGGUGGGATT against Ccdc84	0.578 (inactive)
GGACAAAAGACAAUCGAGATT against Parp2	-0.273 (inactive)
GCAUCUCCCUUAUGUCUGUTT against Nubp2	2.12 (active)
GGUAUGCAGUGAAGAGGAUTT against Paqr9	2.52 (active)
GGAUAAUUAUAGGAAGAGCTT against Ncapd3	-0.507 (inactive)
GCAGUACGCUGCAUUUAAATT against Mtrf1l	0.551 (inactive)
CGUGUGUGUCAUGUUACGGTT against Dusp2	-0.901 (inactive)
CCCUGCAUUUGUCAAUUAUTT against Hnrnpl	-0.161 (inactive)
CCAUCCAGCUUUCAUUAAATT against Nckap1l	0.508 (inactive)
GGUGUAUGUCACCCUGACCTT against Sag	-0.617 (inactive)
GGCAGAAUGGGAAAUGUAUTT against Htr7	-0.841 (inactive)
GUGUCUCUGUACUUAUUAUTT against Olfr483	0.69 (inactive)
GAGACUAAUAUAGUGAAUGTT against Foxj1	-0.314 (inactive)
GGUGCAUUAUCUUGGUUCGTT against Hmga2	-2.46 (active)
CCUUUGGUGAAGCCUGGAUTT against Kiss1	-0.0609 (inactive)
GGCAAGUGCCCAAGUUUGUTT against Ifi35	1.08 (inactive)
GGUGCUACCUCUAGAUAUUTT against Utp3	1.96 (inactive)

Sequence	z-score
GGAAUCGGUACUCUUCCACTT against Tcerg1l	0.26 (inactive)
GGAUGAUUCUGGGUUACAGTT against Pwwp3a	-2.26 (active)
GGCUCAGAUUGAUAGGAUATT against Gmfg	0.103 (inactive)
GCCAAAAGGAGGACAUACCTT against Mylk3	1.08 (inactive)
GCUGCCUCAUUUCUGGAUGTT against Klk11	1.1 (inactive)
GGAAAAUUGGCCAAAAUAATT against Pdcl	-0.0308 (inactive)
GGGUGAAUUUUGUUUUUGUTT against Kcnj14	3.05 (active)
GGUUGAUCCAAAAGAUUACTT against Rp2	0.557 (inactive)
GGAACUGACAGCUAUGAACTT against Atp6v1d	-0.845 (inactive)
GGCAAUGACCUUGUAAAGATT against Tomm34	-1.56 (inactive)
GGAAAAACGUGGUGAACUATT against Zeb2	0.7 (inactive)
CGUACUCCAACAACACUUUTT against Pdzd8	-0.503 (inactive)
GGCUAUAAAAGCACAGUUUTT against Slc25a26	-0.61 (inactive)
GGUAGCAGUUGCUUUAAUATT against Siah2	2.65 (active)
GCCUGGCUAGAAAUGUGGUTT against Fpr3	3.19 (active)
GGGAGUUACUAACCACUUCTT against Gja3	-2.05 (active)
GCAAUAUUUCAGCACACUGTT against Txndc16	-1.08 (inactive)
GCCGAGAUGAGCUCCUAAUTT against Krt27	1.29 (inactive)
GGACCUAAAGAUAAUAAGUTT against Pex3	-0.481 (inactive)
